This passage reports survival results from PubChem BioAssay AID463173 (ICCB-Longwood Screening Facility, Harvard Medical School, 2010).

About 4,300 (8.3%) of roughly 52,000 compounds were called active. What follows is part of a selection rich in actives, with near analogues and random picks from the rest. A number with no mark means an inactive call. Rule as the data show it: active = survival mostly below about 52% (no sharp cut-off); inactive = mostly above about 56%.

The subject of this experiment is DeltatarO mutant. Description: growth inhibition of S. aureus wild type versus tarO mutant, primary screen, teichoic acid synthesis inhibitors, RN4220, OD600 (AID 463173). The following applies: OD600, 18 h, stronger effect = lower value, screened at 18.75 µg/mL (by protocol).
As to `OCCNc1nc2ccccc2n1CCOc1ccccc1`, the survival is 68%.
In the case of `COc1cccc(/C=N/c2nc3ccccc3n2C)c1O`, the survival is 122%.
As to `CCOC(=O)c1cc2c(=O)n3ccccc3nc2n(C(C)C)c1=NC(=O)C(C)(C)Oc1ccc(Cl)cc1`, the survival was 57%.
As to `COc1ccccc1NC(=O)Cn1c(=O)n(Cc2ccccc2)c(=O)c2ccccc21`, the survival was 75%.
For the compound `On1c2c(c3c4nonc4ccc31)CCCC2`, the survival was 0% (active).
In the case of `Cc1ccc2sc(N3CCN(C(=O)CCS(=O)(=O)c4ccc(Cl)cc4)CC3)nc2c1C`, the survival is 64%.
Take `COc1ccc(-c2cn3c(n2)sc2cc(C(=O)Nc4cccc(SC)c4)ccc23)cc1`: the survival is 59%.
Regarding `COc1ccc(C(=O)Nc2nc3c(s2)CCCC3)cc1Cl`, the survival is 53%.
Take `COc1ccc(S(=O)(=O)C(C)(C)C)cc1`: the survival was 78%.
Under `Cc1cccc2nc(-c3ccccn3)c(Nc3ccccc3)n12` stands 24%; under `CCCOc1ccc(C2c3c(oc4ccccc4c3=O)C(=O)N2c2nnc(C(C)C)s2)cc1` (stereo unspecified), 58% (active); under `COc1ccc(N2CCN(C(=O)c3cc4c(=O)oc5ccc(C)cc5c4s3)CC2)cc1`, 111%.
As for `CCN(CC)C(=O)c1sc2c(c1C)c(=O)n(-c1ccc(Cl)c(Cl)c1)c(=O)n2CC(=O)Nc1cccc(OC)c1`, the survival was 70%.
Take `CC(C)Nc1nc2c(-c3cccc(Br)c3)nnn2c2ccccc12`: the survival is 69%.
For `COc1ccc(C(=O)N(c2ccc(OC)cc2)S(=O)(=O)c2ccc3c(c2)n(C)c(=O)n3C)cc1`, the survival is 84%.
With `Fc1ccc(-n2ncc3c(NCCC4=CCCCC4)ncnc32)cc1` the figure was 83%.
For the compound `Cc1ccccc1-c1noc(-c2ccc(NC3CCCC3)c([N+](=O)[O-])c2)n1`, the survival was 66%.
As for `COC(=O)c1c(NC(=O)c2ccc(C(C)(C)C)cc2)sc2c1CCC(C)C2` (stereo unspecified), the survival is 85%.
For `Cc1cc(O)c(-c2ccnc3cc(-c4ccccc4)nn23)cc1Cl`, the survival is 114%.
For the compound `CN(Cc1ccccc1)C1CCNCC1`, the survival is 90%.
With `COC(=O)c1ccc(NC(=O)CCc2c(C)nn(-c3ccc(N4CCOCC4)nn3)c2C)cc1`, the survival was 78%.
Regarding `O=C(O)c1ccccc1C(=O)N1CCC(C(=O)c2ccccc2)CC1`, the survival is 104%.
As for `CC(Oc1ccccc1)C(=O)Nc1ccccc1C(=O)OCc1cc(=O)n2nc(C(C)C)sc2n1` (stereo unspecified), the survival is 83%.
For the compound `O=C(/C=C\c1ccc2c(c1)OCO2)NC1CC(=O)N(c2cccc(F)c2)C1` (stereo unspecified), the survival was 67%.
Under `COc1cc(O)ccc1-c1nc2ccc(Br)cn2c1Nc1ccccc1C` stands 46% (active); under `COc1ccc(CCNC(=O)Cn2c(=O)n(-c3ccccc3)c(=O)c3c(C)c(C)sc32)cc1OC`, 84% (active); under `O=C(CCCn1c(=O)c2sccc2n(Cc2c(F)cccc2Cl)c1=O)NCc1ccccc1`, 138%.
Under `COc1ccc(-c2cc(C(=O)O)n(Cc3ccccc3)n2)cc1` stands 76%; under `Cc1cccc(NC(=O)Cn2c(=O)ccc3cc(S(=O)(=O)N4CCCC4)ccc32)c1C`, 105%.
In the case of `CCOC(=O)c1cc2c(=O)n3ccccc3nc2n(CC2CCCO2)c1=NC(=O)c1ccc(OC)cc1OC` (stereo unspecified), the survival is 38% (active).
As to `Cc1cccc(C(=O)Nc2ccccc2OCc2cc(=O)n3cc(C)ccc3n2)c1`, the survival was 60%.
Consider `Cc1cn2c(=O)cc(COC(=O)c3cccc(NC(=O)c4ccc(C(C)(C)C)cc4)c3)nc2s1`, for which the survival was 103%.
Regarding `Cc1cc2[nH]c(=O)c(=O)[nH]c2cc1S(=O)(=O)NCc1ccc(F)cc1`, the survival was 112%.
As for `O=C(NCc1ccccc1)C(=O)NCC(c1cccs1)S(=O)(=O)c1ccccc1` (stereo unspecified), the survival is 52% (active).
With `COc1ccc(CNC(=O)C(CCSC)NS(=O)(=O)c2ccc3c(c2)oc(=O)n3C)cc1` (stereo unspecified), the survival was 69%.
As to `CS(=O)(=O)c1ccc(-c2nnc(NC(=O)c3ccc4c(c3)OCCO4)o2)cc1`, the survival is 60%.
In the case of `Cc1ccc(S(=O)(=O)c2cn(C)c3cc(N4CCN(c5ccccc5)CC4)c(F)cc3c2=O)cc1`, the survival is 95%.
For `Cc1ccc(-n2nc(CO)c(C(=O)NCc3cccnc3)n2)cc1`, the survival is 90%.
As for `O=C(CC(c1ccccc1)c1ccccc1)N1CCN(c2ccccn2)CC1`, the survival is 72%.
Take `CCOC(=O)c1c(C)oc2nc(C)nc(NCC3CCN(Cc4ccc(C)cc4)CC3)c12`: the survival is 91%.
As for `CCOc1ccc(-n2nc(CO)c(C(=O)NCc3cccs3)n2)cc1`, the survival is 40% (active).
Under `COc1ccc(CCNc2nc3cc(OC)c(OC)cc3c3nc(-c4cccnc4)nn23)cc1OC` stands 117%.
For the compound `Cc1ccc(C)c(N2CCN(c3nc4ccc(C)cc4nc3-n3nc(C)cc3C)CC2)c1`, the survival is 102%.
`O=C1Nc2c(c(=O)[nH]c(=O)n2-c2ccc(F)cc2)C1(NS(=O)(=O)c1ccc(Cl)cc1)C(F)(F)F` (stereo unspecified): the survival was 59%.
As to `COc1ccc(Cl)cc1NC(=O)c1cc(S(=O)(=O)NC2CCCCCC2)ccc1F`, the survival was 71%.
With `Cc1ccc(CSc2nc3ccc(NC(=O)COc4ccccc4)cc3s2)cc1`, the survival is 87%.
`Cc1cccc(OCC(=O)N(Cc2cccs2)c2ccc(Cl)cc2)c1C`: the survival was 61%.
As for `CCc1nn(C(C)C(=O)N2CCN(c3cccc(C(F)(F)F)c3)CC2)c(=O)c2cc3occc3n12` (stereo unspecified), the survival is 73%.
For `COc1ccc(CCCc2nnc(SCC(=O)Nc3ccc(F)cc3)o2)cc1C`, the survival was 89%.
Under `COc1ccc(C2C=C(c3ccc(Cl)cc3)Nc3nc(NC(=O)CCC(=O)O)nn32)cc1` (stereo unspecified) stands 74%; under `Cn1c(=O)c2c(-c3ccccc3)n3c(c2n(C)c1=O)C(c1cccc([N+](=O)[O-])c1)Nc1ccccc1-3` (stereo unspecified), 53%; under `CCn1cc(S(=O)(=O)c2cccc(C)c2)c(=O)c2cc(F)c(N3CCN(c4ccccc4)CC3)cc21`, 84%.
Turning to `O=C1C2C3C=CC(C3)C2C(=O)N1CCN1CCN(S(=O)(=O)c2ccc(Br)cc2)CC1` (stereo unspecified), the survival is 60%.
For the compound `Cc1ccccc1NC(=O)CN1C(=O)CCn2nc(-c3cccn3C)cc21`, the survival was 83%.
On to `CCN(CC)c1nc(-c2ccccc2)nc2ccccc12`, for which the survival was 86%.
Regarding `Cc1ccc2c(CC(=O)N(Cc3ccc(N(C)C)cc3)Cc3ccco3)coc2c1C`, the survival was 45% (active).
As for `Cc1ccc2nc(CSc3nnc(NC(=O)CC(C)C)s3)cc(=O)n2c1`, the survival was 76%.
Under `CCOc1ccc(N(C(=O)c2ccc(OC)cc2)S(=O)(=O)c2ccc3c(c2)n(C)c(=O)n3C)cc1` stands 37% (active); under `COC(=O)CSc1nc(-c2ccc(F)cc2)cc(C(F)(F)F)n1`, 126%; under `O=C(NCc1ccccc1Cl)c1c2c(nc3ccccc13)C(=O)N(C1CCCCC1)C2`, 92%.
For `O=C(Nc1ccc(F)cc1)c1cccc(N2CCCS2(=O)=O)c1`, the survival is 70%.
With `CC1CCN(c2nc3ccc(C(=O)NCc4ccc(Cl)cc4)cc3s2)CC1` the figure was 128%; with `O=C(O)C1CCN(C(=O)c2cccs2)CC1`, 88%.
Turning to `CCOC(=O)c1cc(-c2ccc(F)cc2)n(CCC(=O)Nc2nc3cc(C)c(C)cc3s2)c1C`, the survival was 85%.
Take `COc1ccccc1Cc1nc2ccccc2[nH]c1=O`: the survival was 54%.
With `CNC(=O)c1ccc(Nc2nnc(-c3ccc(C)c(S(=O)(=O)N4CCCCC4)c3)c3ccccc23)cc1`, the survival is 54% (active).
On to `COc1ccc(-c2csc(-c3c(N)c(C(=O)c4ccccc4)n4ccccc34)n2)cc1OC`, for which the survival was 43% (active).
As to `CCOC(=O)c1c(C)[nH]c(C)c1S(=O)(=O)N1CCC(C(=O)NCc2ccc(F)cc2)CC1`, the survival was 6% (active).
Under `N#C/C(=C/c1ccc(O)cc1)c1nc(-c2ccc(-c3ccccc3)cc2)cs1` stands 9% (active); under `CCOc1ccc(NC(=O)C(=O)NCCc2csc3nc(-c4ccccc4F)nn23)cc1`, -1% (active); under `Clc1ccc(CSc2nc3ncccc3[nH]2)cc1`, 71%.
Take `COC(=O)c1sc(-c2ccccc2)cc1NC(=O)Nc1ccc(F)cc1`: the survival was 21% (active).
Turning to `Cc1ccc2nc(-c3ccncc3)c(Nc3ccc(C(C)C)cc3)n2c1`, the survival was 75%.
Under `CCc1ccc2oc(C(=O)Nc3nc(-c4ccccc4)ns3)c(C)c2c1` stands 53%; under `CCOc1ccccc1NC(=O)CSc1nc2c(oc3ccccc32)c(=O)n1-c1ccc(C)c(C)c1`, 88%.
On to `CC(C)OCCCn1c(SCc2ccccc2C#N)nc2c(sc3ccccc32)c1=O`, for which the survival is 87%.
For `CSc1ccc(CCNC(=O)C2CCCN(S(=O)(=O)N(C)c3ccc(F)cc3)C2)cc1` (stereo unspecified), the survival was 74%.
With `CCC(C(=O)Nc1cc(OC)cc(OC)c1)n1nc(-c2ccc(C)c(C)c2)ccc1=O` (stereo unspecified), the survival is 75%.
In the case of `Cc1ccc2oc3c(c(=O)c2c1)C1(C(=O)N(C)c2ccccc21)N(CCCO)C3=O` (stereo unspecified), the survival is 51% (active).
With `CC(C)Cn1c(N2CCN(C(=O)Nc3ccc(Cl)cc3)CC2)nc2ccccc21`, the survival was 102%.
For the compound `CCOc1ccc(NC(=O)c2ccc(-c3cccc(Cl)c3C)o2)cc1`, the survival is 42% (active).
In the case of `Cc1cccc(NC(=O)CSc2nc3ccccc3nc2N2CCCCC2)c1C`, the survival was 75%.
As for `COc1ccc(-c2c(C)nn3c(C(F)(F)F)cc(-c4ccccc4)nc23)cc1OC`, the survival is 57%.
With `CCOC(=O)c1cc(OC(=O)c2cccc(C)c2)n(-c2ccccc2)n1`, the survival was 59%.
With `CCOC(=O)c1c(NC(=O)c2cc3nc(-c4ccc(OC)cc4)cc(C(F)(F)F)n3n2)sc2c1CCC(C)C2` (stereo unspecified) the figure was 95%.
With `Cc1ccc(-n2ncc(C(=O)NCCCN3CCN(c4cccc(Cl)c4)CC3)c2-n2cccc2)cc1` the figure was 75%.
Under `Fc1ccc(C(NCCc2ccccc2)c2nnc(-c3ccccc3Cl)o2)cc1` (stereo unspecified) stands 104%.
Take `COC(=O)c1ccc(Cl)cc1NC(=O)N1CC2CCCN2c2ccccc21` (stereo unspecified): the survival is 71%.
With `COc1ccc(-c2noc(CN(C(=O)Cc3ccc(C)cc3)C(C)C)n2)cc1`, the survival is 16% (active).
For `COc1ccc(NC(=O)C2CCN(c3ccc(Sc4ccc(C)cc4)nn3)CC2)cc1`, the survival is 74%.
Take `CCc1ccccc1N1CC(c2nc3ccccc3n2CC(C)C)CC1=O` (stereo unspecified): the survival is 78%.
